Assay outcomes from PubChem BioAssay.
Only a selection was taken, and hits are over-represented in it overall.
Cruzain inh Det: cruzain (T. cruzi) inhibition with detergent. Potency, µM, without a hit: max response, negative = inhibition, actives largely listed as inhibitors. purified cruzain, Z-FR-AMC fluorescence, 0.01% Triton. AID 1478. 200,000 compounds, 0.43% hits;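 note: plate controls were neutral wells for no effect and buffer without enzyme for full effect; nearly all actives have a fitted effect of over 40% in size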
Target sequence (P25779 123-467 limits assumed): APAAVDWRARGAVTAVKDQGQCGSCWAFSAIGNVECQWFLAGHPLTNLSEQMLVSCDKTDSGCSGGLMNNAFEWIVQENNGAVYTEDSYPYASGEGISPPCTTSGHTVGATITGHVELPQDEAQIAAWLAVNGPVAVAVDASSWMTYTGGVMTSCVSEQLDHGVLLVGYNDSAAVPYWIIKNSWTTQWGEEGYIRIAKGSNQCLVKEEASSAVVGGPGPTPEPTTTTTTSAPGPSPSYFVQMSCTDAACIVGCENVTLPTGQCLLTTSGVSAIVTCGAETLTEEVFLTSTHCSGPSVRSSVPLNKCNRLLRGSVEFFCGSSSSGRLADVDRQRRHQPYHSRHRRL
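Purified cruzain (1.5 nM final) was preincubated with compounds for 15 min at room temperature in 100 mM sodium acetate pH 5.5, 5 mM DTT, 0.01% Triton X-100. Reaction started with 2 uM Z-FR-AMC; AMC fluorescence change over 60 s gave activity.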
Cruzain noTriton: blocks cruzain activity in detergent-free assay. AID 1476. Potency, µM, for inactives: max response, negative = inhibition, most hits filed as inhibitors. purified cruzain, Z-FR-AMC fluorescence, no detergent. 200,000 compounds, 2.3% hits;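 note: plate controls were enzyme without inhibitor for no effect and buffer without enzyme for full effect; nearly all actives have a fitted effect of over 40% in size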
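Purified cruzain at 1.5 nM, pre-incubated 15 min with compound at room temperature in 100 mM sodium acetate pH 5.5, 5 mM DTT, 0.00005% Triton X-100. Reaction started with 2 uM Z-FR-AMC; AMC fluorescence increase over 60 s gives rate.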
NS1 function inh: inhibitors of influenza NS1 protein function. Potency, µM (series often up to 46.1 µM), without a hit: top-dose activity, positive = more growth. 270,000 compounds, 0.4% hits. AID 2326; calls by dose curve; note: actives are rising curves; nearly all actives have a fitted effect of over 50% in size
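In this qHTS, NS1 from influenza A is expressed in budding yeast, where it slows growth. Cells are switched from glucose to 2% galactose medium (pH 6.0, -URA), treated with compound, and growth recovery is read at OD600.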
Numbers without * were called inactive; ? = inconclusive; / = not tested or not shown. Unless noted, calls come from the whole dose curve; as a rule, active = well fitted curve in the direction sought with a large enough effect; inconclusive = small, poorly fitted or top-dose-only effect, or another doubt; inactive = no such curve, though single readings can be large; an effect the other way counts as inactive or inconclusive. Potency is the fitted concentration of half-maximal effect.

SMILES | Cruzain inh Det | Cruzain noTriton | NS1 function inh
Cc1ccc(-c2noc(=O)n2CC(=O)c2ccc(Cl)cc2)cc1 | / | / | 0.3%
Cc1cc(Cl)ccc1OCC(=O)O | 4.0% | 5.9% | 4.5%
COc1ccccc1C(=O)Nc1c(C(=O)Nc2cc(Cl)ccc2C)sc2nc(C)cc(C)c12 | 0.1% | 0.1% | /
CCOC(=O)CCc1c(C)c2ccc(OCc3nn[nH]n3)cc2oc1=O | -7.3% | 0.3% | 0.7%
O=C(NCCOc1ccccc1)C1CCC(=O)N(C2CCCCCC2)C1 (stereo not given) | / | / | -12.4%
CCOc1ccc(/C=C2\SC(=S)N(CC(=O)Nc3ccccn3)C2=O)cc1 | / | / | 13.8%
O=C(Nc1ccc(SC(F)F)cc1)c1cc(-c2ccc3c(c2)OCCO3)on1 | 0.1% | 7.94µM* | /
COc1ccccc1Cn1c(=O)c2ccccc2n2c(SCc3csc(C)n3)nnc12 | -3.2% | 2.8% | -0.5%
O=C(Nc1ccc(Cl)cc1)Nc1nc(-c2ccccc2O)cs1 | / | / | 7.6%
CCN(CC)S(=O)(=O)c1csc(C(=O)OCC(=O)c2ccccc2)c1 | -6.6% | -5.0% | -10.2%
O=c1c2ccccc2nnn1CSc1nnc(-c2cccs2)n1Cc1ccccc1 | -1.6% | -11.6% | -25.6%
Cc1ccc(C2c3cccn3CCN2S(=O)(=O)c2ccc([N+](=O)[O-])cc2)cc1 (stereo not given) | -6.0% | 31.6µM* | /
O=C(O)c1cccc(S(=O)(=O)Nc2ccccc2C(=O)NCCc2ccccc2)c1 | / | / | 16.4%
CC(C)(C)C(=O)NC(=S)Nc1ccc(C(F)(F)F)cc1 | / | / | -0.6%
Cc1ccc(C)c(N2CCN(C(=O)C(Cc3ccccc3)n3cccc3)CC2)c1 (stereo not given) | 1.6% | -10.2% | -0.3%
O=C(COC(=O)CCCNC(=O)c1ccc(Cl)cc1)Nc1cc(Cl)c(Cl)cc1Cl | -11.9% | -3.8% | 3.3%
CC1CCc2sc(C(=O)Nc3nnc(SCc4ccc(F)cc4)s3)cc2C1 (stereo not given) | -9.7% | 10µM* | 1.2%
CC(C)Cc1nnc(NC(=O)Nc2ccccc2)s1 | / | / | -6.6%
Cc1ccc(Cn2ccc(NC(=O)c3cc(-c4ccc(Cl)cc4)on3)n2)cc1 | -3.2% | 0.6% | 12.3%
CCS(=O)(=O)N1CCc2cc(C(=O)Nc3ccc(C)c(Cl)c3)ccc21 | -2.1% | -14.6% | /
Cc1ccccc1CSCCC(=O)NCCC1=CCCCC1 | -3.4% | 4.3% | -38.3%
O=C(CSc1nnc2c(n1)[nH]c1ccc(F)cc12)OCc1ccccc1 | 2.5% | 12.6µM* | 0.1%
Cc1ccc(S(=O)(=O)c2c(C)nn(-c3ccccc3)c2OC(=O)c2ccccc2F)cc1 | -0.8% | 4.4% | /
Cc1nc2c(C)cccn2c1/C(O)=C1\C(=O)C(=O)N(CCN(C)C)C1c1ccco1 (stereo not given) | / | / | -2.0%
Cn1nc(C(=O)NCCc2ccc(Cl)cc2)c2c1-c1ccccc1SC2 | -4.2% | 6.9% | /
SMILES | Cruzain inh Det | Cruzain noTriton | NS1 function inh
COc1ccc2cc3cc(C(=O)NCc4ccccn4)oc3nc2c1 | 31.6µM* | ? | -1.2%
CC(=O)c1cccc(Nc2ccc3cc(S(=O)(=O)N4CCCC4)ccc3n2)c1 | -6.9% | 12.6µM* | /
C=CCn1c(SCn2nnc3ccccc3c2=O)nc2scc(-c3cccs3)c2c1=O | 3.8% | 7.94µM* | ?
O=C(COc1ccccc1-c1ccccc1)N/N=C/c1ccc2ccccc2c1 | -1.7% | 20µM* | 1.3%
COc1cccc(NC(=O)CN(C)C(C)C(=O)Nc2ccc(S(=O)(=O)N3CCOCC3)cc2)c1 (stereo not given) | / | / | -44.8%
COC(=O)c1ccc(C(NC(=O)OCc2ccccc2)/C(F)=C/[C@@H](C)C(=O)NCCO)cc1 (stereo not given in full) | 1.8% | ? | /
CN1C(=O)C(/C(N)=N/NC(=O)c2ccccc2)C2CC1(C)Oc1ccccc12 (stereo not given) | -2.3% | -1.7% | 15.2%
CCCCc1ccc(Nc2nc(N3CCOCC3)nc(N3CCOCC3)n2)cc1 | / | / | 4.2%
Cc1ccc(NC(=O)CSc2nc3c(cc2C#N)C(=O)CCC3)cc1S(=O)(=O)N(C)C | -0.1% | -17.0% | 9.1%
CSc1ccc(Cn2nnc(C(=O)Nc3ccc(C)c(C)c3)c2N)cc1 | 4.6% | 25.1µM* | -3.9%
CCOc1ccccc1Nc1nc(-c2sc(NC(=O)c3ccc([N+](=O)[O-])cc3)nc2C)cs1 | 1.4% | 6.31µM* | 15.6%
O=C(CCC1CCCCC1)Nc1ccc(S(=O)(=O)Nc2nccs2)cc1 | -11.8% | -4.1% | 6.1%
COc1ccccc1NC(=S)NC(=O)c1ccc(-c2ccc(Cl)cc2)o1 | -2.9% | ? | 7.8%
O=C(Nc1sc2c(c1-c1nc3ccccc3[nH]1)CCCC2)C1CCCC1 | -5.3% | 12.6µM* | 11.8%
NC(=O)CSc1nnc(-c2cc3ccccc3o2)n1Cc1ccccc1 | -2.4% | ? | -1.5%
